# Bioassay records (PubChem)
# MITF inh = MITF inhibition; hit rate 0.28% among 37,000; inhibition, % (test concentration not listed); TRPM1 promoter luciferase, luminescence, 24 h; in the data active = inhibition above about 85%; inconclusive = no clear call, values can overlap the other calls; inactive = below about 68%;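 also: human melanocyte line stably carrying TRPM1 promoter luciferase reporter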
# NOMO-1 viab = STK33 inhibitor candidate reducing NOMO-1 cell viability; NOMO-1 AML viability, CellTiter-Glo luminescence, 72 h; inhibition, % (no concentration beside the values); hit rate 7.5% among 37,000; AID 2330; in the data active = inhibition above about 80%; inconclusive = no clear call, values can overlap the other calls
# PD-1 reverse act = reversal of PD-1 mediated T-cell inhibition. primary human CD4 T cells, PD-L1 beads, CellTiter-Glo 96 h. 29,000 tested, under 10 active. activation, % (concentration not given with the values); call rule not given here;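 also: 0% = median vehicle wells and 100% = positive control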
# Hedgehog inh = Sonic Hedgehog pathway inhibition; AID 2313; inhibition, % (no concentration beside the values); Shh-LIGHT2 Gli-luciferase reporter, 30 h; hit rate 2.1% among 22,000;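 active = mean inhibition across valid replicates above about 65%, limit read from the data; inconclusive = mean under the limit, yet half or more replicates past it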;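 also: pathway switched on by Shh-conditioned medium diluted 1 in 25 in low serum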
# YB-1 expression = YB-1 expression inhibition | delta delta Cp (YB-1 minus CDIP) (test concentration not listed) | U2OS, qRT-PCR YB-1 vs CDIP delta delta Cp, 16 h; active compounds read high; zero = DMSO, each unit about twofold | hit rate 0.37% among 30,000 | AID 434959;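 active = delta delta Cp rounded down to an integer at or above 3, about 3 SD of DMSO wells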;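 also: higher means less YB-1 transcript or more CDIP transcript relative to DMSO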
# The depositor's hits bear a star; ? = inconclusive; . = no result given. An excerpt weighted towards active compounds, which were near 7.4% of everything screened.
SMILES,MITF inh,NOMO-1 viab,PD-1 reverse act,Hedgehog inh,YB-1 expression
CCOC(=O)COc1c(C#N)sc2c1c(=O)n(-c1ccccc1)c(=S)n2-c1ccccc1,-3.8,112.2*,-1.0,9.2,-0.143
CCc1cccc(NC(=O)CSc2c(C)n[nH]c2C)c1,-6.9,9.8,0.2,.,.
Cc1ccc(NC(=O)CN(c2ccc(Cl)c(C(F)(F)F)c2)S(C)(=O)=O)cc1,-6.6,91.3*,-6.8,.,.
C[C@@H]1CN([C@@H](C)CO)C(=O)Cc2cc(NC(=O)Nc3ccc(C(F)(F)F)cc3)ccc2O[C@@H]1CN(C)C(=O)Nc1cccc2ccccc12,39.6,82.5*,-1.5,15.4,0.138
C(=NCc1ccco1)c1cn(-c2ccccc2)nc1-c1ccccc1,-7.9,104.9*,-5.2,-90.0,-0.192
C[C@@H]1CCCCO[C@@H](CN(C)CC2CCCCC2)[C@@H](C)CN([C@H](C)CO)C(=O)c2cc(NC(=O)Nc3cccc4ccccc34)ccc2O1,-19.7,112.3*,-11.3,-9.7,-0.327
O=C(CSc1ccc(F)cc1Cl)C12CC3CC(CC(C3)C1)C2,-9.3,38.9,-0.8,-6.7,7.18*
CC1CC(=O)[C@]2(C)CC[C@]3(C)C(C(=O)C(O)C4[C@@]5(C)CC[C@H](O)C(C)(C(=O)O)C5CC[C@]43C)C2C1C (some centres not stated),58.3,119.2*,-12.4,81.5*,0.952
O=C1c2ccccc2C(=O)N1CN(C(=O)C(F)(F)F)c1ccc(Cl)cc1,-0.3,6.0,-0.6,2.4,0.015
C[C@@H]1CN([C@@H](C)CO)C(=O)c2cccc(NC(=O)CCCCCC(=O)Nc3ccccc3N)c2O[C@H]1CN(C)Cc1ccccc1,60.6,122.2*,-1.6,.,-0.244
O=C(Cn1cnc2ccccc2c1=O)Nc1ccccc1Br,-12.6,29.0,0.3,.,.
c1ccc2[nH]c(CCn3c4c(c5ccccc53)CCCC4)nc2c1,?,35.0,.,.,.
CS(=O)(=O)N(CC(=O)Nc1cccc(Cl)c1Cl)c1cc(Cl)c(Cl)cc1Cl,-55.8,38.3,0.6,.,.
O=S(=O)(CCc1ccncc1)c1ccccc1,19.5,-3.8,0.2,-16.8,0.325
OCCSc1nnc(-c2ccccc2O)n1-c1ccccc1,4.3,45.1,-0.5,.,.
C[C@@H]1CN([C@H](C)CO)C(=O)Cc2cc(NC(=O)Nc3ccc(C(F)(F)F)cc3)ccc2O[C@@H]1CN(C)CC1CCCCC1,17.1,?,-6.7,-0.3,-9.58
O=C(CSc1nnc(Nc2ccccc2)n1-c1ccccc1)Nc1ccccc1Cl,7.3,-5.2,-2.2,.,.
COc1ccc(S(=O)(=O)Nc2ccc3c(c2)CC(=O)N([C@H](C)CO)C[C@@H](C)[C@@H](CN(C)Cc2ccc(Oc4ccccc4)cc2)O3)cc1,16.6,116.0*,-2.5,18.8,-0.0934
C[C@H](CO)N1C[C@H](C)[C@H](CN(C)Cc2ccc(C(=O)Nc3ccccc3N)cc2)Oc2ccc(NC(=O)Cc3cn(C)c4ccccc34)cc2C1=O,44.7,102.3*,-1.9,.,-0.16
C[C@@H]1CN([C@H](C)CO)C(=O)c2cc(NC(=O)Cc3cn(C)c4ccccc34)ccc2O[C@H]1CN(C)Cc1ccc(C(=O)Nc2ccccc2N)cc1,7.3,22.5,-0.3,.,0.558
Cc1cc(C(=O)Nc2cccc3c2O[C@H](CN(C)Cc2ccc(Oc4ccccc4)cc2)[C@@H](C)CN([C@@H](C)CO)C3=O)n(C)n1,45.0,69.8,-2.0,76.6*,-0.246
C[C@H]1CN([C@@H](C)CO)C(=O)c2cccc(NC(=O)Nc3cccc4ccccc34)c2O[C@@H]1CN(C)C(=O)Nc1ccc(F)cc1,-4.1,23.1,-2.3,13.2,-0.0455
Cc1ccc(S(=O)(=O)Nc2ccc3c(c2)C(=O)N([C@H](C)CO)C[C@H](C)[C@H](CN(C)C(=O)Nc2cccc4ccccc24)OCCCC[C@@H](C)O3)cc1,10.8,110.9*,-1.1,-8.8,-0.243
CC[C@]12CCCN3CCc4c(n(c5ccccc45)C(=O)C1)[C@@H]32,-3.2,112.4*,4.0,-1.4,-0.105
Cc1ccc(S(=O)(=O)Nc2ccc3c(c2)C(=O)N([C@H](C)CO)C[C@H](C)[C@@H](CN(C)Cc2ccc(C(F)(F)F)cc2)OCCCC[C@@H](C)O3)cc1,46.7,112.1*,.,.,0.0567
SMILES,MITF inh,NOMO-1 viab,PD-1 reverse act,Hedgehog inh,YB-1 expression
Cc1ccc(C(=O)Nc2ccccc2C(=O)N2CCCC2)cc1S(=O)(=O)N1CCOCC1,-14.0,-13.4,-0.1,.,.
C[C@H]1CN([C@@H](C)CO)C(=O)Cc2cc(NC(=O)Nc3ccc4c(c3)OCO4)ccc2O[C@H]1CN(C)Cc1ccc(Cl)c(Cl)c1,11.2,113.4*,2.1,.,-0.618
CC(C)CCNC(=O)Oc1ccccc1,-34.3,21.8,0.7,-7.1,-0.0712
C[C@H]1CN([C@@H](C)CO)C(=O)c2cccc(NC(=O)NC3CCCCC3)c2O[C@H]1CN(C)Cc1ccc(Cl)c(Cl)c1,40.9,40.4,-2.3,-33.4,-0.144
C[C@H](CO)N1C[C@H](C)[C@@H](CN(C)Cc2ccccc2)Oc2c(NC(=O)Nc3ccc(F)cc3)cccc2C1=O,-10.1,97.9*,-4.5,-5.7,-1.08
COc1ccc(NC(=O)Nc2cccc3c2O[C@@H](CN(C)Cc2ccc4c(c2)OCO4)[C@H](C)CN([C@@H](C)CO)C3=O)cc1,30.1,114.7*,-5.5,-41.0,-0.185
S=c1[nH][n+]2c(-c3ccccc3)cc(-c3ccccc3)nc2s1,-5.7,16.2,-0.5,.,0.446
C[C@@H]1CN([C@@H](C)CO)C(=O)c2cccc(NC(=O)Nc3ccc(C(F)(F)F)cc3)c2O[C@@H]1CN(C)C(=O)Nc1ccc(C(F)(F)F)cc1,-1.4,114.9*,-3.8,15.4,0.648
C[C@H](CO)N1C[C@H](C)[C@@H](CN(C)Cc2ccc(C(=O)Nc3ccccc3N)cc2)Oc2c(cccc2N(C)C)C1=O,-11.7,44.1,0.7,.,-0.231
O=C(O)c1cc(N=Cc2ccccc2O)ccc1O,-2.0,-0.2,0.0,-6.0,0.0538
C[C@H]1CN([C@@H](C)CO)C(=O)c2cccc(NS(=O)(=O)c3ccccc3)c2O[C@@H]1CN(C)Cc1ccc(C(=O)Nc2ccccc2N)cc1,-2.9,?,-2.4,.,-0.278
CCN(CC)C(=O)C1Sc2nnc(-c3ccccc3)n2NC1c1ccc(C)cc1 (configuration not stated),14.6,3.6,-2.2,-6.2,-0.0785
Cc1cc(=O)oc2cc(OC(C)C(=O)Nc3sc4c(c3C(N)=O)CCCC4)ccc12 (configuration not stated),20.8,5.2,.,.,.
C=CCSc1ncc2c(=S)[nH]c(=S)[nH]c2n1,70.8,12.1,0.3,65.4*,0.151
N#Cc1cc2c(OCC(O)CN3CCN(C(c4ccccc4)c4ccccc4)CC3)cccc2[nH]1 (configuration not stated),99.3*,116.2*,.,102.7*,-0.705
O=C(COc1ccccc1O)N1CCCC1,-20.4,-16.7,1.7,-8.3,-0.0782
